Reference: PubChem BioAssay (NCATS)
Results filed as inconclusive are left out. Unmarked numbers belong to inactive results. The source made the active and inactive calls. Calls follow the shape of the dose curve; as a rule, active = well fitted inhibition curve with a large enough effect; inconclusive = small, poorly fitted or top-dose-only effect; inactive = flat fitted curve, though single readings scatter. Where a SMILES comes first, the peptide text is derived from it.
% is scaled to controls: 0 for no effect and ±100 for the full control effect.

What follows are compounds tested on KB-3-1 (assay: Cytotoxic Profiling of Annotated Libraries Using Quantitative High-Throughput Screening (AID 1296008; also: nearly all actives have a fitted effect of over 60% in size)). Conditions: Five cell lines viability, CellTiter-Glo ATP luminescence, 48-72 h; max response: active compounds read low.
From the text: Cell-based phenotypic screening is a commonly used approach to discover biological pathways, novel drug targets, chemical probes and high-quality hit-to-lead molecules. Many hits identified from high-throughput screening campaign are ruled out through a series of follow-up potency, selectivity/specificity, and cytotoxicity assays. Prioritization of molecules with little or no cytotoxicity for a more in-depth downstream evaluation influence the future direction of projects, so cytotoxicity profiling of the screening libraries at early stage is essential for increasing the likelihood of candidate success. […] For the annotated library, we also examined the primary targets and mechanistic pathways regularly associated with cell death. To our knowledge, this is the first study to use high-throughput screening to profile large libraries for cytotoxicity assessment in both normal and cancer cell lines. In summary, the results generated here constitutes a valuable resource for the scientific community and provides insight on identifying cytotoxic compounds with particular mechanisms of action, and prioritizing compounds with suitable cytotoxicity profile for further evaluation.
A pintool (Kalypsys) was used to transfer 23 nL of compound solution to the 1536-well assay plates. After 48 or 72 hr incubation at 37 degree Celsius, 5% CO2 and 95% humidity, 2.5 uL of CellTiter-Glo (Promega) was dispensed into each well using a dispenser (Aspect Automation, St. Paul, MN) with solenoid valves (Lee Valves, Westbrook CT). Plates were left at room temperature for 10 min before imaging the ATP-coupled luminescence using a ViewLux microplate imager (PerkinElmer, Waltham, MA).
In the case of `CC1=CCC2C(C)(CO)CCCC2(CO)C1CO` (stereo not given), the outcome is reported as “inactive”. `COC(=O)C1=COC(OC2OC(CO)C(O)C(O)C2O)C2C1CC(OC(=O)C(O)CC(=O)O)C2C` (stereo not given) was tested, and the outcome was “inactive”. `CC1=C2C(=O)O[C@@H](c3ccoc3)[C@]2(C)CCC1` was tested, and the outcome was “inactive” and the max response was 4.53%. In the case of `CC1(C(=O)O)CCCC2(C)C1CCC13CC(CCC21)C1(CO)OC31` (stereo not given), the max response is reported as 2.68%. With `CC(=O)O[C@@H]1[C@@H](OC(=O)/C=C/c2ccccc2)[C@H](C)O[C@@H](O[C@H]2[C@@H]3C=CO[C@@H](O[C@@H]4O[C@H](CO)[C@@H](O)[C@H](O)[C@H]4O)[C@@H]3[C@@]3(CO)O[C@@H]23)[C@@H]1OC(C)=O` the max response was 5.32%. In the case of `CCOc1nc2cccc(C(=O)OCc3oc(=O)oc3C)c2n1Cc1ccc(-c2ccccc2-c2noc(O)n2)cc1`, the outcome is reported as “inactive”. `CC(=O)N[C@@H](CC(=O)N[C@@H](CCC(=O)O)C(=O)O)C(=O)O` was tested, and the max response was -12.8%. In the case of `Cc1cccc(-c2[nH]c(CNc3ccccc3F)nc2-c2ccc3ncnn3c2)n1`, the max response is reported as 6.62%. For `COc1cc(/C=C/C(=O)OC2[C@H](O)CC(O)(C(=O)O)C[C@H]2O)ccc1O` (stereo not given in full), the max response was 0.663%. For `CO[C@H]1C[C@@H]2CC[C@@H](C)[C@@](O)(O2)C(=O)C(=O)N2CCCC[C@H]2C(=O)O[C@H]([C@H](C)C[C@@H]2CC[C@@H](OCCO)[C@H](OC)C2)CC(=O)[C@H](C)/C=C(\C)[C@@H](O)[C@@H](OC)C(=O)[C@H](C)C[C@H](C)/C=C/C=C/C=C/1C`, the max response was -27.1%. For `C=CC(C)(CC/C=C(\C)CC/C=C(\C)CC(O)/C=C(\C)C(=O)O)O[C@@H]1O[C@H](CO)[C@@H](O)[C@H](O)[C@H]1O[C@@H]1O[C@H](CO)[C@@H](O)[C@H](O)[C@H]1O` (stereo not given in full), the max response was 5.27%. `COc1ccc(C(OC2OC(CO)C(O)C(O)C2O)C(C)O)cc1` (stereo not given) showed a max response of 5.57%. In the case of `CC(=O)c1c(O)cc2cccc3c2c1CC(C)(O)O3` (stereo not given), the max response is reported as 4.55%. Work on `CC[C@H]1OC(=O)[C@H](C)[C@@H](OC2C[C@@](C)(OC)[C@@H](O)[C@H](C)O2)[C@H](C)[C@@H](OC2O[C@H](C)C[C@H](NC)[C@H]2O)[C@](C)(O)C[C@@H](C)CN(C)[C@H](C)[C@@H](O)[C@]1(C)O` (stereo not given in full) yielded a max response of -2.3%. `N#CCc1ccc(O)cc1O[C@@H]1O[C@H](CO)[C@@H](O)[C@H](O)[C@H]1O` showed a max response of -0.902%. With `C[C@H]1CN(C[C@H](Cc2ccccc2)C(=O)NCC(=O)O)CC[C@@]1(C)c1cccc(O)c1` the outcome was “inactive”. With `COc1c(C)c2c(c(O)c1C/C=C(\C)CC/C=C(\C)CCC(=O)O)C(=O)OC2` the outcome was “inactive”. In the case of `C=C1C[C@@]23CC[C@@H]4[C@](C)(C(=O)O)CCC[C@@]4(C)C2=CC[C@H]1C3`, the max response is reported as 4.16%. Work on `O=C1NCc2nc3ccccc3c(=O)n2C1Cc1c[nH]c2ccccc12` (stereo not given) yielded a max response of 3.31%. For `NCCOCCOCCNC(=O)Cc1ccc(Nc2nc(NCc3ccc(F)cc3)nc(NCC3CCCCC3)n2)cc1`, the outcome was “inactive”. With `CC1CCC2(C(=O)OC3OC(CO)C(O)C(O)C3O)CCC3(C)C(=CCC4C5(C)CC(O)C(O)C(C)(C(=O)O)C5CCC43C)C2C1(C)O` (stereo not given) the max response was 1.03%. In the case of `CCN[C@@H]1C[C@H](N)[C@@H](O[C@H]2OC(CN)=CC[C@H]2N)[C@H](O)[C@H]1O[C@H]1OC[C@](C)(O)[C@H](NC)[C@H]1O`, the max response is reported as 9.12% and the outcome is reported as “inactive”. With `NC1CCC(N[C@@H]2C[C@H]2c2ccccc2)CC1` (stereo not given in full) the outcome was “inactive”. For `CCCCS(=O)(=O)Nc1ncnc(OCCOc2ncc(Br)cn2)c1-c1ccc(Br)cc1`, the outcome was “inactive”. With `CC(C)CC(=O)OC[C@H]1O[C@@](COC(=O)CC(C)C)(O[C@H]2O[C@H](CO)[C@@H](O)[C@H](O)[C@H]2O)[C@@H](OC(=O)CC(C)C)[C@@H]1OC(=O)CC(C)C` the max response was 9.19%. `CC1CCC23COC(=O)C2=CC(O)CC3C1(C)CCC1=CC(=O)OC1O` (stereo not given) was tested, and the outcome was “inactive”. `COc1cc(/C=C/C(=O)OC2CC3CCC2(C)C3(C)C)ccc1O` (stereo not given) gave a max response of 9.6%. `CC1(C)NC2N(C1=O)c1ccccc1C2(O)CC(C(=O)O)n1cnc2ccccc2c1=O` (stereo not given) was tested, and the outcome was “inactive”. For `C[C@@H]1O[C@@H](O[C@H]2[C@H](O[C@H]3[C@H](O[C@H]4CC[C@@]5(C)C(CC[C@]6(C)C5CC=C5[C@@H]7CC(C)(C(=O)O)C[C@@H](O)[C@]7(C)CC[C@]56C)[C@@]4(C)CO)O[C@H](C(=O)O)[C@@H](O)[C@@H]3O)O[C@H](CO)[C@H](O)[C@@H]2O)[C@H](O)[C@H](O)[C@H]1O` (stereo not given in full), the outcome was “inactive”. `C[C@H]1[C@H](C)CC[C@]2(C(=O)O[C@@H]3O[C@H](CO)[C@@H](O)[C@H](O)[C@H]3O)CC[C@]3(C(=O)O)C(=CCC4[C@@]5(C)CC[C@H](O[C@@H]6O[C@H](CO)[C@@H](O)[C@H](O)[C@H]6O)C(C)(C)C5CC[C@]43C)[C@H]12` (stereo not given in full) gave a max response of 2.34%. `C=C1C(OC(C)=O)C(=O)C2C(C)(C)C(OC(C)=O)CCC2(C)C1CC(OC(C)=O)/C(C)=C/COC(C)=O` (stereo not given) gave a max response of -4.48%. In the case of `Cc1cc(CC(C)CC(C)(C)C)n(O)c(=O)c1` (stereo not given) (tested in a mixture with another compound), the max response is reported as 29.3%. With `COc1ccc(C2=CC(=O)OC2Cc2ccc(O)cc2)c(O)c1` (stereo not given) the max response was 6.42%. With `O=C(OCc1cccc(O)c1O[C@@H]1O[C@H](CO)[C@@H](O)[C@H](O)[C@H]1O)C1(O)C(=O)C2C=CC1C1C=CC(=O)C(O)(C(=O)OCc3cccc(O)c3O[C@@H]3O[C@H](CO)[C@@H](O)[C@H](O)[C@H]3O)C21` (stereo not given in full) the outcome was “inactive”. For `O=C1NC(=Nc2ccccc2F)S/C1=C\c1ccc(C(=O)O)cc1`, the outcome was “inactive”. Work on `C=C1CCC2C(C)(C)C(O)CCC2(C)C1CCC(C)CCOC(=O)CCC(=O)O` (stereo not given) yielded a max response of 1.36%. For `CC1NC(=O)CNC(=O)C(C(C)C)NC(=O)C2CCCN2C(=O)C(C(C)C)NC(=O)C(Cc2c[nH]c3ccccc23)NC1=O` (stereo not given) (cyclo(GAWVPV); configuration not given here), the outcome was “inactive”. In the case of `CC(=O)OCCC(C)CCC1C(C)(O)CCC2C(C)(C)CCCC21C` (stereo not given), the outcome is reported as “inactive”.
